Measurements published in the supplement of paper PMC5641865, “A screen for kinase inhibitors identifies antimicrobial imidazopyridine aminofurazans as specific inhibitors of the Listeria monocytogenes PASTA kinase PrkA” (The Journal of Biological Chemistry, 2017).
Where “and” joins values, the source holds several entries; their conditions need not be identical. Equal entries are not always repeated. ± gives the standard deviation of the averaged measurements.
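Also: End-point A600 read in BHI broth at 37 °C with 2% DMSO, inhibition computed as (1 − OD with compound plus ceftriaxone ÷ OD with ceftriaxone only) × 100.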

What follows are compounds tested on Listeria monocytogenes 10403S (assay: growth inhibition relative to ceftriaxone-alone control; higher = stronger potentiation of ceftriaxone growth inhibition). Settings: 10 µM; ceftriaxone 1 ug/ml; 12 h.
Cc1cc(O)cc(C)c1/C=C/c1cncc(-c2nn[nH]n2)c1 showed a growth inhibition of -2.34 ± 0.16%.
COc1ccc(S(=O)(=O)N(C(C)=O)c2ccccc2/C=C/c2cc[n+]([O-])cc2)cc1 gave a growth inhibition of 13.3 ± 8.8%.
c1ccc(-c2nc3n(c2-c2ccc4c(c2)OCO4)CCC3)nc1 was tested, and the growth inhibition was -10.3 ± 17%.
Work on Cc1ccc(C(=O)Nc2ccc(CN3CCN(C)CC3)c(C(F)(F)F)c2)cc1C#Cc1cnc2cccnn12 yielded a growth inhibition of 94.4 ± 3.5%.
Cc1nnc(-c2ccc(C)c(-c3ccc(C(=O)NCc4ccc(Cl)cc4)cc3)c2)o1 gave a growth inhibition of -4.74 ± 3.3%.
Work on COc1cccc(-n2ncc3c(N/N=C/c4ccc(S(C)(=O)=O)cc4)ncnc32)c1 yielded a growth inhibition of -2.76 ± 9.3%.
In the case of COc1cc(Nc2ncc(F)c(Nc3ccc4c(n3)NC(=O)C(C)(C)O4)n2)cc(OC)c1OC, the growth inhibition is reported as 9.08% and 0.52%.
For CN1CCN(c2ccc3nc(-c4c(N)c5c(F)cccc5[nH]c4=O)[nH]c3c2)CC1 [Dovitinib Dilactic Acid (TKI258 Dilactic Acid)], the growth inhibition was 33.4 ± 20%.
Compound COc1ccc(-c2coc3ncnc(N)c23)cc1 has a growth inhibition of 8.14 ± 12%.
For O=C(O[C@H]1CN[C@H](C#Cc2cc3ncnc(Nc4ccc5c(cnn5Cc5ccccc5)c4)c3s2)C1)N1CCOCC1, the growth inhibition was -5.28 ± 15%.
Work on CS(=O)(=O)CCNCc1coc(-c2ccc3ncnc(Nc4ccc(OCc5ccccc5)cc4)c3c2)c1 yielded a growth inhibition of 4.98 ± 4.3%.
In the case of C#Cc1cccc(Nc2ncnc3cc(OCCOC)c(OCCO)cc23)c1, the growth inhibition is reported as 19.2% and 5.86%.
For NC(=O)c1cc(-c2ccc(F)cc2)cc(-c2ccncc2)c1N, the growth inhibition was -1.35 ± 1.1%.
NS(=O)(=O)c1ccc(N/N=C2\C(=O)Nc3ccc(C(=O)NCCCn4ccnc4)cc32)cc1 showed a growth inhibition of -3.24 ± 3.3%.
Work on C=CC(=O)Nc1cc2c(Nc3ccc(F)c(Cl)c3)ncnc2cc1OCCCN1CCOCC1 [CI-1033 (Canertinib)] yielded a growth inhibition of 21.5 ± 6.1%.
Compound CCCNC(=O)Nc1ccc(Oc2ncnc3cc(OC)c(OC)cc23)cc1Cl has a growth inhibition of 12.7 ± 1.9%.
COc1cccc(-n2ncc3c(N/N=C/c4ccc(C)cc4)ncnc32)c1 gave a growth inhibition of -9.19 ± 0.67%.
FC(F)(F)c1ccc(/C=C/c2nc(COc3ccc(CCCCn4ccnn4)cc3)co2)cc1 [Mubritinib (TAK 165)] showed a growth inhibition of 16.1 ± 6.1%.
Work on Fc1ccc(-c2ncn(CCCN3CCOCC3)c2-c2ccncc2)cc1 yielded a growth inhibition of 1.14 ± 3.2%.
CCN(CC)S(=O)(=O)c1ccc(OC)c(Nc2ncc(-c3ccccc3)o2)c1 showed a growth inhibition of -5.97 ± 2.9%.
COC(=O)Nc1nc2cc(Oc3cccc(NC(=O)Nc4cc(C(F)(F)F)ccc4F)c3)ccc2[nH]1 gave a growth inhibition of -5.06 ± 1.8%.
Compound c1ccc(COc2ccc(Nc3ncnc4ccc(-c5ccco5)cc34)cc2)cc1 has a growth inhibition of -9.94 ± 12%.
With Cn1cnc2c(F)c(Nc3ccc(Br)cc3Cl)c(C(=O)NOCCO)cc21 [AZD6244 (Selumetinib)] the growth inhibition was 0.682 ± 22%.
Cc1cc(Nc2cc(N3CCN(C)CC3)nc(Sc3ccc(NC(=O)C4CC4)cc3)n2)n[nH]1 [VX-680 (MK-0457, Tozasertib)] was tested, and the growth inhibition was 52.7 ± 17%.
In the case of O=C(Nc1ccc(Oc2ccc3[nH]c(NC(=O)c4ccco4)nc3c2)cc1)Nc1cc(C(F)(F)F)ccc1F, the growth inhibition is reported as 9.02 ± 5.9%.
For CN1CCN(C(=O)c2ccc(NC(=O)Nc3ccc(N(C)c4ccnc(Nc5ccc(CS(C)(=O)=O)cc5)n4)cc3)cc2)CC1, the growth inhibition was -5.87 ± 3.3%.
For COc1ccc2cc(-c3c(-c4ccncc4)nc(-c4ccc(S(C)(=O)=O)cc4C)n3C)ccc2c1, the growth inhibition was -1.1 ± 3.1%.
COc1cc(Nc2ncc(F)c(Nc3ccc4c(n3)N(COP(=O)(O)O)C(=O)C(C)(C)O4)n2)cc(OC)c1OC [R788 (Fostamatinib)] was tested, and the growth inhibition was 12.5 ± 9.9%.
Work on O=S(=O)(CCOCc1ccc(-c2ccc3ncnc(Nc4ccc(OCc5cccc(F)c5)c(Cl)c4)c3c2)o1)c1ccccc1 yielded a growth inhibition of -11.6 ± 11%.
For CNC(=O)c1ccc(-c2cnc3ncc(Cc4ccc5ncccc5c4)n3n2)cc1F, the growth inhibition was 16.9 ± 8.9%.
For Cc1cc(C(C)Nc2ccccc2)c2nc(N3CCOCC3)cc(=O)n2c1 (stereo not drawn), the growth inhibition was 24.3 ± 9.5%.
Work on Cc1ccc2c(-c3ccnc(Nc4cccc(C(F)(F)F)c4)n3)c(-c3ccccc3)nn2n1 yielded a growth inhibition of -3.53 ± 4.7%.
NS(=O)(=O)c1cccc(-c2cc3ccncc3cc2OCc2ccccc2)c1 showed a growth inhibition of 8.53 ± 3.9%.
CCS(=O)(=O)c1ccc(OC)c(Nc2ncc(-c3ccccc3Cl)o2)c1 was tested, and the growth inhibition was -2.57 ± 15%.
CNC(=O)c1cc(-c2ccc(F)cc2)cc(-c2ccc(S(=O)(=O)N3CCCC3)cc2)c1N showed a growth inhibition of -4.95 ± 15%.
Work on N#CC[C@H](C1CCCC1)n1cc(-c2ncnc3[nH]ccc23)cn1 yielded a growth inhibition of 10.6 ± 1.1%.
For CN(c1ccc(NC(=O)NCCN2CCOCC2)cc1)c1ccnc(Nc2ccc(CS(C)(=O)=O)cc2)n1, the growth inhibition was -5.31 ± 3%.
Nc1nccc(-c2c(-c3ccc(F)cc3)ncn2CCCN2CCOCC2)n1 showed a growth inhibition of -1.02 ± 0.073%.
